The record followed here is the supplement of paper PMC6555819.

The subject of this assay is LXRb homodimer (NR concentration 270 nM). Briefly: PBM binding z-score (relative to random genomic background probes); higher = stronger binding; sequences stand for … in GC…GCGATTGACAGCGTAGAATGAAGG
The procedure, abridged:
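Custom Agilent 4×180K protein-binding microarrays carried double-stranded probes. Their 34-nt variable regions held direct-repeat seeds, single-nucleotide variants, half-site ablations and random human genomic background sequences. Arrays were incubated 1 h with ligand-free nuclear receptor dimers in PBS pH 7.4, 2% milk, 0.02% Triton X-100, 1 mM DTT, 0.2 mg/mL BSA and 0.4 mg/ml salmon testes DNA. Antibodies against each partner (one per run) detected binding, and scanned fluorescence was regression-normalized. Binding z-scores use random background probes as reference.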
TGAATGAGGTTAAAGATCTGGGAACGTGGCGTCG returned a PBM binding z-score of 0.347.
The value for CTCGCAAGGTCGGTTGAGGTGAGTATACGGATAA was -0.72; that for CCACACAGGTGAAAGGTAACTCAGTCTGGTACGC was -0.0183.
CCTACTGCGCCAAGGTCATTGATCAGTCAAAGCA gave a PBM binding z-score of 0.86.
The value for TCTATTAGTTGAAGTGCAACCGACGAGTCCGTTT was 0.464.
With AGAACGAGGGCAATGAGTAGATAGCACGGGTGGC the figure was -0.59; with TTGCCAAGGTGAAGGTCGTTGATCCCTCTGTAGA, -1.15; with TCTAGTTGGTCACGGAGGTCACACACGACGGGTA, 0.773.
In turn, ACAGACAGGTTAGTGAAGGTAACTCAGCTGGACG displayed a PBM binding z-score of -0.3.
With GCGATTGGGGCAAAGCAGGTTACCATAAGGTTGG the figure was -0.273; with ATCTCTAGGTAAGACTCCGTTCAGTGAAGAACGC, 0.894.
With CCGACTGGGCCACGAAAGGTCATTGATTCAGTGA the figure was -0.0773; with AATACAGGGTCATTGTAGGCCAGAGTACGCACAG, 1.47; with TTACCAAGGTGAGCTGAGGTCGTGGATCCAACTC, -1.47.
The value for TCTATTAGTTGATTAGGGCAACCGCAACAGCGGA was 0.245; that for AGTCAAAGTTCATCTAGGTAACCTAAGATATGCT was 2.
TCAGACAGGTGAAGGTAACGCAGGTACGCAGTCG showed a PBM binding z-score of -0.402.
The value for AGAATGAGGTTATATGTAGATCAGGGAAGAAAGT was 0.548; that for GCTCGGAGGACAAGGTCAGAGATTTGTCCGTAGA was -0.658.
The value for TCTGCTAGGTCAGTTGGTCAGGTAACGAGCTGCC was 0.236; that for CCTCGGAGGACTACAGGAGGTCAGAGCTGCCAGA was -0.728.
With GGAACGACGGCAAGTTGATAGCAGAGTTTGATGG the figure was -0.999.
Regarding ATCTCTAGGTAAAGATAGTTCTGTGAATGCAAAT, the PBM binding z-score was 0.796.
With CGTCCAGGGTCAGAGAGGTCAGTGAATGCCGAGT the figure was -0.103; with TCTAGTTGGTCACGGAGGTCACACCCGACGGGTA, 0.762; with TCATATAGGTAAATGCTAAGTGAAAGTCCGATCT, -0.0273.
The value for TCTGCTAGGTCAGCTGGTCAGCTAACGAGCTGCC was -0.343; that for CTACCAAGGTGAACAAGGGCGTTGATTACTATTC was -0.701.
With AGTCAAAGTTCAAGACGAGGTAACGTAAAGCACG the figure was 0.519; with GCTGCTAGGTCAGGTTGATCAGCTAACGGGTACG, -0.451; with CCTTACGGGTCAAGGTTTTAGCACGGGTGGTACG, -0.202.
On to TGAATGAGGTTATGAGATCAGGGAACGTTGCAAA, for which the PBM binding z-score was -0.381.
The value for AGAACGAGGGCACGCTGAGTTCATAGCAGAGTAG was -0.593; that for AGTCAAAGTTCACTAGGTAACCTAAGATTCAGCT was 1.13.
The value for GTACCAAGGTGAATAGGTCGTGGATGAGTAGGCG was -0.586; that for CTCCAAAGGTCGTGCTCAGGTGAGTATACCAAAC was 0.361; that for TGATATAGGTAAACAGGTGAAAGTCCGTAAGTTA was 0.0217.
The value for TCTATTAGTAGATTAGGGCAACCGAAACAGCGGA was 0.298; that for CGTCCAAGGTCATAGGAGGTCAGTGAGGACAGAT was 0.987.
Turning to TCTCGGAGGACACGGAAGGTCAGAGCTCGACATC, the PBM binding z-score is -0.694.
